From the supplement of paper PMC12494721 come the findings set out here.

Where a name gives a salt, the structure may show the parent alone.

The test has as its system Ruminococcus gnavus DSM 108212. Put plainly: fold change of 2-Phenylethylamine concentration vs plate DMSO controls (fold change (ratio)); higher = more amine produced, active = hit call of the paper (significant change in both replicates, either direction). The settings on record: incubation time: 27 h, anaerobic, 37 °C. The essentials: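 In 80 µL wells, cultures of four gut bacterial strains in mGAM started at OD 0.1 before a 1:1 dilution and grew anaerobically at 37 °C for 27 h. Compounds were added to 20 µM final, except sweeteners at 50 µM final. After extraction of whole cultures with cold acetonitrile/methanol plus 0.1% formic acid and centrifugation, amines were measured by LC–triple-quadrupole MS in dynamic MRM mode against external calibration curves, with within-batch drift correction. Values give fold change over DMSO controls on the same plate, averaged across 2 biological replicates.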
Take `O=C(O)c1cc(-c2ccc(F)cc2F)ccc1O` [Diflunisal] (20 µM): the “fold change of 2-Phenylethylamine concentration” value (“fold change” below) was 1.1 (inactive). For the compound `Fc1ccc([C@@H]2CCNC[C@H]2COc2ccc3c(c2)OCO3)cc1` [Paroxetine hydrochloride] (20 µM), the “fold change” value was 0.885 (inactive).

Regarding `CCN(CC)CCOC(=O)C1(C2CCCCC2)CCCCC1` [Dicyclomine hydrochloride] (20 µM), the “fold change” value is 0.815 (inactive).

In the case of `CN1[C@@H]2CC[C@H]1C[C@@H](OC(=O)c1c[nH]c3ccccc13)C2` [Tropisetron hydrochloride] (20 µM), the “fold change” value is 0.957 (inactive). For the compound `NC(=O)N1c2ccccc2CC(=O)c2ccccc21` [Oxcarbazepine] (20 µM), the “fold change” value was 1.01 (inactive).

Take `N=C(NCCCCCCNC(=N)NC(=N)Nc1ccc(Cl)cc1)NC(=N)Nc1ccc(Cl)cc1` [Chlorhexidine] (20 µM): the “fold change” value was 0.0518 (active). Regarding `CC(=O)Nc1ccccc1` [Acetanilide] (20 µM), the “fold change” value is 1.05 (inactive). Take `Nc1nc(N)nc(-c2cc(Cl)ccc2Cl)n1` [Irsogladine maleate] (20 µM): the “fold change” value was 0.921 (inactive).

Take `Cc1ccsc1C(=CCCN1CCC[C@@H](C(=O)O)C1)c1sccc1C` [Tiagabine hydrochloride] (20 µM): the “fold change” value was 0.927 (inactive). Take `CC(C)NCC(O)c1ccc(O)c(O)c1` (single isomer, unassigned; (-)) [(-) Isoproterenol hydrochloride] (20 µM): the “fold change” value is 0.814 (inactive). For `CN(C)CCN(Cc1ccccc1)c1ccccn1` [Tripelennamine hydrochloride] (20 µM), the “fold change” value is 1.03 (inactive). The value for `C[C@H](NCc1ccc(OCc2cccc(F)c2)cc1)C(N)=O` [Safinamide] (20 µM) was 0.96 (inactive); that for `Cc1cc(NS(=O)(=O)c2ccc(N)cc2)nc(C)n1` [Sulfisomidine] (20 µM) was 1.08 (inactive). Consider `O=C(O)Cc1ccccc1Nc1c(Cl)cccc1Cl` [Diclofenac sodium] (20 µM), for which the “fold change” value was 0.989 (inactive). `CN1CCCN=C1/C=C/c1cccs1` [Pyrantel tartrate] (20 µM): the “fold change” value is 1.01 (inactive). The value for `CN(C(=O)C(Cl)Cl)c1ccc(OC(=O)c2ccco2)cc1` [Diloxanide furoate] (20 µM) was 0.979 (inactive); that for `O=C(Oc1ccccc1)c1ccccc1O` [Phenyl salicylate] (20 µM) was 1.13 (inactive).

For the compound `CCCCC(C)(O)C/C=C/[C@H]1[C@H](O)CC(=O)[C@@H]1CCCCCCC(=O)OC` (mixture of isomers) [Misoprostol] (20 µM), the “fold change” value was 0.945 (inactive). With `Cc1cc(C(C)(C)C)c(O)c(C)c1CC1=NCCN1` [Oxymetazoline hydrochloride] (20 µM), the “fold change” value is 0.996 (inactive). Next, `CCN(CC)CCc1nc(-c2ccccc2)no1` [Oxolamine citrate salt] (20 µM): 1.03 (inactive). Turning to `COc1ccc2c(c1)c(CC(=O)OCC(=O)O)c(C)n2C(=O)c1ccc(Cl)cc1` [Acemetacin] (20 µM), the “fold change” value was 0.907 (inactive). Next, `Cn1cnc([N+](=O)[O-])c1Sc1ncnc2[nH]cnc12` [Azathioprine] (20 µM): 0.984 (inactive); `CCOC(=O)c1ccc(N)cc1` [Benzocaine] (20 µM): 1.1 (inactive).

Turning to `COC1=C(OC)C(=O)C(CCCCCCCCCCO)=C(C)C1=O` [Idebenone] (20 µM), the “fold change” value is 1.17 (inactive). Take `CC(=O)NCCCS(=O)(=O)O` [Acamprosate calcium] (20 µM): the “fold change” value was 0.996 (inactive). Next, `CC(C)NCC(O)COc1cccc2[nH]c3ccccc3c12` (centres undefined) [Carazolol] (20 µM): 1.14 (inactive). The value for `CC(C(=O)O)c1ccc(N2Cc3ccccc3C2=O)cc1` (centres undefined) [Indoprofen] (20 µM) was 1.11 (inactive); that for `CC1(C)S[C@@H]2[C@H](NC(=O)[C@H](N)c3ccccc3)C(=O)N2[C@H]1C(=O)O` [Ampicillin trihydrate] (20 µM) was 0.0431 (active). The value for `CCN1CCCC1CNC(=O)c1cc(S(=O)(=O)CC)c(N)cc1OC` (centres undefined) [Amisulpride] (20 µM) was 1.05 (inactive); that for `COC(=O)Nc1nc2cc(C(=O)c3ccc(F)cc3)ccc2[nH]1` [Flubendazol] (20 µM) was 0.919 (inactive). As to `CCOc1nc2cccc(C(=O)OCc3oc(=O)oc3C)c2n1Cc1ccc(-c2ccccc2-c2noc(=O)[nH]2)cc1` [Azilsartan medoxomil] (20 µM), the “fold change” value was 1.03 (inactive). Turning to `COc1cc(C(=O)N2CCOCC2)cc(OC)c1OC` [Trimetozine] (20 µM), the “fold change” value is 1.04 (inactive). Turning to `CC(C)NC[C@@H](O)COc1ccc(CC(N)=O)cc1` [(R,+) Atenolol] (20 µM), the “fold change” value is 1.08 (inactive). Turning to `O=C(O)Cc1sc(-c2ccccc2)nc1-c1ccc(Cl)cc1` [Fentiazac] (20 µM), the “fold change” value was 1.06 (inactive). As to `Nc1nc(CC(=O)Nc2ccc(CCNC[C@H](O)c3ccccc3)cc2)cs1` [Mirabegron] (20 µM), the “fold change” value was 1.05 (inactive). Take `NS(=O)(=O)c1cc2c(cc1Cl)NC(CC1CCCC1)NS2(=O)=O` (centres undefined) [Cyclopenthiazide] (20 µM): the “fold change” value is 1.04 (inactive). Next, `Cc1cc(/C=C/c2ccc3cc(N(C)C)ccc3[n+]2C)c(C)n1-c1ccccc1` [Pyrvinium pamoate] (20 µM): 1.04 (inactive); `CN1CCC(=C2c3ccccc3C=Cc3ccccc32)CC1` [Cyproheptadine hydrochloride] (20 µM): 1 (inactive); `Cc1ccccc1OCC(O)CO` (centres undefined) [Mephenesin] (20 µM): 1.06 (inactive).
